Target: PCDHA4
Experiment: pooled miR-30 sensor sort-seq; sequence = guide strand
Details: shRNA
Further: reference of the scale not given here.

| Sequence | sensor-assay potency score (higher = more potent) |
| --- | --- |
| TTCCTCAGTTGTCTGCAGCTGA | 0.537 |
| TTAAGTTTAATTACCAATGTTC | -0.347 |
| TTGGATTTCACATTTGGCGAAA | -0.705 |
| TTTGTCGGACACGCTGATCAGG | -0.74 |

Target: PCDHGA11
Experiment: as above
Details: shRNA

| Sequence | sensor-assay potency score (higher = more potent) |
| --- | --- |
| TAAAACAGGAGACTTGACCATT | -0.606 |
| TTGAATTTCCATCTCATAGAAT | -0.931 |
| TTGTCCACCGCAACCACCTTGG | -0.673 |
| TATATTGTAGCTCTGGACCAAC | -0.9 |
| TAGCTCTGGACCAACTCCCTGT | 0.0165 |
| TTTGTCCACCGCAACCACCTTG | -1.17 |
| TCAATTTGTAATAATTTCCATA | -0.421 |
| TATCTCCACTTCGTCCTCCTGG | -0.661 |
| TTTAGAAGAGCAATCACTGTAC | 0.556 |
| TTTTCTGGAACACTCACGCGAT | -0.577 |
| ACAGTGATCAACATCGTCGTGG | -0.0572 |
| TCTTGTTGCCATTGCCACCTGC | -0.107 |
| TTCTCCAGAATCTTGATCTTGC | 0.227 |

Target: PCP2
Experiment: as above
Details: shRNA

| Sequence | sensor-assay potency score (higher = more potent) |
| --- | --- |
| TGTCACACGTTGGTCATCCATG | -1.21 |
| TGAAGAAGCCCTCCTGGTCTGG | -1.06 |
| TGACTGTCACACGTTGGTCATC | -1.61 |
| TCGTTTCTGTGCTCCGTCCTTG | -0.435 |
| TTGGTGGTCTGGCCCGGCCCGG | -1.82 |
| TTTCTGTGCTCCGTCCTTGGAC | -1.03 |
| TTGCAGTGAACAGCGCTGTCCC | -0.308 |
| ACACGTTGGTCATCCATGCGGC | -0.873 |
| TCCATGAGGCTGTCCATCTCGG | -1.39 |
| ATGAGGCTGTCCATCTCGGGGG | -1.33 |
| TGAACAGCGCTGTCCCTCCATC | -1.32 |
| TTCTGTGCTCCGTCCTTGGACC | -1.15 |

Target: PCSK5
Experiment: as above
Details: shRNA

| Sequence | sensor-assay potency score (higher = more potent) |
| --- | --- |
| TTTTGCTTCAACCATGTCCGTG | -0.77 |
| TTTTGCAGGATTTGTATCCATT | -1.05 |
| TTCCATTGAAATGAAACTGTGG | -0.149 |
| TTGTCTTGATTTGTCGGTCTGT | 0.944 |
| TTTGCTTCAACCATGTCCGTGA | 0.588 |
| TTGATGAATCCGTACTTGCTGG | -0.268 |
| TAGTGCAAACAGTCATTGCAGT | -0.552 |
| TTGAAAGCAATTCCGACTGTGC | -0.25 |
| TTGTACAGTTCTTGAATCCTGG | -0.113 |
| TTGATTTGTCGGTCTGTGCTCT | 0.6 |
| TTTGACACATTCCTAAGTCTAA | -0.793 |

Source: the OligoGym collection
